Out of some 68,000 compounds screened, about 2,700 (4%) showed an effect of 50% or more. Shown is part of a subset that was picked to be rich in strong results.
system: Plasmodium berghei; experiment: Screen against P. berghei liver stage (PbLuc), transformed with Luciferase, at 2uM; format: functional, HepG2; conditions: tested at 2 uM

| Structure (SMILES) | INHIBITION |
| --- | --- |
| CN(Cc1cnccn1)CC1CCOc2ccccc2C1 (stereo not drawn) | 20.76% |
| Cn1cccc1CN(C(=O)CC(CC(=O)O)c1cccs1)C1CC1 (stereo not drawn) | 81.52% |
| O=C(CCC(=O)NCc1cccc(Br)c1)NCCN1CCCC1 | -64.94% |
| Cc1c(C(=O)NC2=NCCS2)cnn1-c1ccc(Br)cc1 | -23.27% |
| CCOCC(O)CN1CCN(C(=O)c2ccncc2)CC1 (stereo not drawn) | 69.01% |
| Nc1ncc(CN2C[C@H](C3CC3)[C@@H](N)C2)cn1 | 64.38% |
| CCOCC1c2c(ncn2C)CCN1C(=O)c1cscn1 (stereo not drawn) | 16.78% |
| Cn1cc(CNC2CCc3c(ccc(=O)n3Cc3cccnc3)C2)cn1 (stereo not drawn) | 17.69% |
| CN(CCOCC1CC1)C(=O)Nc1ccc(C#N)c(Cl)c1 | -47.52% |
| O=C(CCN1CCCC1c1cccs1)N1CCc2sccc2C1 (stereo not drawn) | 7.54% |
| CN(C)CCOc1ccccc1N1CCN(C(=O)C(C)(C)C#N)CC1 | -4.91% |
| Cc1ccc(CN2CCN(c3ncccc3Cl)CC2CCO)cc1 (stereo not drawn) | -87.47% |
| CN1C(=O)c2cccc(NC(=O)c3ccc4c(c3)OCCO4)c2C1=O | 27.8% |
| COc1cc(C)ccc1S(=O)(=O)N1CC[C@](C)(O)[C@H](C)C1 | -11.41% |
| CCSc1ccccc1C(=O)N1CCC(S(=O)(=O)c2nncn2C)CC1 | 59.08% |
| CC(C)NC(=O)C1CN(C(=O)N2CCCC2)CC12CCOCC2 (stereo not drawn) | 17.51% |
| COCC1(C(=O)N[C@H]2CN(c3noc(C)n3)C[C@@H]2C2CC2)CCC1 | 21.28% |
| O=C(NCCc1ccc(Cl)s1)NCc1nnc2n1CCCC2 | -19.35% |
| COC(=O)N1CCc2ccc(NC(=O)c3cn(C)nn3)cc2C1 | 41.44% |
| Cc1cc(C[C@@H]2COC[C@H]2NCc2ccc(Cl)c(Cl)c2)on1 | -44.61% |
| CN(Cc1nc(CC2CC2)no1)CC1Cc2ccccc2O1 (stereo not drawn) | 44.37% |
| CCOCC(=O)N1CCC(c2nccn2CC2CC2)CC1 | -1.32% |
| COc1cc2c(cc1CN1CCc3sccc3C1C)OCO2 (stereo not drawn) | 59.65% |
| O=C(Nc1ccc(-c2nc3c([nH]2)CCNC3)cc1)N1CCCC1 | -15.03% |
| CN1CCCC(N2CCN(c3cc(C(F)(F)F)ccn3)CC2)C1 (stereo not drawn) | -3.43% |
| Cc1nc(C(=O)N[C@H]2COC[C@@H]2N2CCCCC2)cs1 | 11.19% |

| Structure (SMILES) | INHIBITION |
| --- | --- |
| CC(=O)N(Cc1noc(C2CC2)n1)C1CCN(Cc2ccccn2)C1 (stereo not drawn) | -1.02% |
| O=C(CCn1cc(Cl)cn1)N1CCN(CC2CC2)[C@@H]2CS(=O)(=O)C[C@@H]21 | 59.48% |
| CCn1nc(C)c(NC(=O)CCn2ncc3cc(C)ccc32)c1C | 24.79% |
| CN1CCN(Cc2cn3c(n2)CNCC3)CC1 | 33.11% |
| O=C(c1ccncc1)N1CCC2(CC1)C(=O)Nc1ccccc12 | 49.25% |
| COc1cccc(CC2(C(=O)O)CCN(c3ccc(Cl)cn3)CC2)c1 | 7.67% |
| O=C(NC1CCC1)[C@@H]1C[C@@H]2CCN(CCc3ccccc3)C[C@H]2O1 | -39.67% |
| CCc1nc2ccccc2c(=O)n1CC1(O)CCN(C(=O)C(C)C)CC1 | 59.91% |
| Cc1cccc(N2CC[C@H]3[C@H]2CCN3C(=O)c2cnn(C)c2)n1 | 3.56% |
| O=C(O)c1cnc2c(cnn2C2CCCC2)c1 | -9.71% |
| O=C(Nc1cnn(CCN2CCOCC2)c1)c1ccccc1Cl | 28.33% |
| Cc1nc(C)n(CCC(=O)N2CCc3ncc(Cl)cc3C2)n1 | 40.31% |
| O=C(NC1CC1)c1cc(C2CCCN(Cc3ccccn3)C2)no1 (stereo not drawn) | -15.37% |
| O=C(Cc1ccccc1)NCCNCc1cccc(O)c1 | 31.57% |
| COc1cccc(CN2CCOC(c3cnccn3)C2)c1F (stereo not drawn) | 4.47% |
| CN1CC2(CCN(CC3CC3)CC2)COc2ccccc2S1(=O)=O | -22.64% |
| CC(C)NC(=O)C1CN(C(=O)Nc2ccccc2)CC12CCOCC2 (stereo not drawn) | 47.1% |
| CN(C)c1nc2c(c(N3CCC4(CCCNC4=O)C3)n1)CCCC2 (stereo not drawn) | 42.17% |
| COC(=O)C(CNC(=O)Nc1nncs1)Cc1cccc(C)c1 (stereo not drawn) | 12.17% |
| CN1CC(=O)c2sc(NCCc3ccccc3)nc2C1 | -24.17% |
| O=C(c1cc(COc2ccc3c(c2)OCO3)[nH]n1)N1CCSCC1 | 14.46% |
| CSc1nccc(N2CCC(NCc3ccc4nsnc4c3)CC2)n1 | -60.25% |
| Cc1ncsc1C(=O)NC1CCN(Cc2ccc(C(F)(F)F)cc2)CC1 | 74.35% |
| CN(C)S(=O)(=O)N1CCC[C@]2(C[C@@H](Oc3ccccn3)CO2)C1 | 19.61% |
| Cc1ncc(C(=O)N2CCCC2(C)C(=O)N2CCOCC2)c(C)n1 (stereo not drawn) | -14.73% |
| Cc1ccccc1CN(CCN(C)C)Cc1ccc(C(=O)O)cc1 | 34.07% |

| Structure (SMILES) | INHIBITION |
| --- | --- |
| COc1ccc(NS(=O)(=O)C=c2[nH]c(=O)n3cccc3c2=O)cc1Cl | 1.52% |
| Cc1nnsc1C(=O)NCc1nn(C)c2c1COCC2 | -1.74% |
| Cc1cc(C)nc(C2CCN(C(=O)CCn3ncc4ccccc43)C2)n1 (stereo not drawn) | 30.73% |
| CN1CCN(C(=O)C2(NC(N)=O)CCCCC2)Cc2ccccc21 | 50.61% |
| C[C@H](c1ccc(Cl)cc1)n1c(C2CC2)n[nH]c1=O | 62.51% |
| CCOCC(=O)N1C[C@@H]2COC[C@H](c3nc(C)no3)[C@@H]2C1 | 64.16% |
| O=c1c2sccc2nc2n1CCN(Cc1cccs1)CC2 | 15.58% |
| Clc1ccc(-c2nnc([C@H]3CCN(C4CCCCC4)C3)o2)cc1 | -57.27% |
| Nc1nccnc1C1CN(C(=O)c2ccnnc2)CCO1 (stereo not drawn) | 27.39% |
| COc1ccccc1C1(CNc2ccc(C(=O)N(C)C)cn2)CC1 | 50.61% |
| CS(=O)(=O)c1ccc(C(O)CN2CCC(c3ccn[nH]3)CC2)cc1 (stereo not drawn) | 14.82% |
| CN(Cc1ccco1)C[C@H]1OC[C@@H]2CCN(Cc3ccsc3)C[C@@H]21 | 22.89% |
| FC(F)(F)c1ccnc(N2CCCC(N3CCOCC3)C2)c1 (stereo not drawn) | 60.13% |
| CCc1nnc2ccc(N3CCN(S(=O)(=O)c4ccc(Cl)s4)CC3)nn12 | 52.31% |
| O=c1cccnn1CC1CN(CC2CCCC2)Cc2nccn2C1 (stereo not drawn) | 52.83% |
| CCCNC(=O)C(C)Oc1ccc(F)cc1 (stereo not drawn) | 23.68% |
| Cc1nc(C2CCCN(C(=O)c3cnn(C(C)(C)C)c3)C2)no1 (stereo not drawn) | 56.12% |
| CC(C)N1CCC(CC(=O)N2CCC(C(O)c3nccn3C)CC2)CC1 (stereo not drawn) | 15.11% |
| COCC(=O)N1CC[C@]2(O)CCN(Cc3cccnc3OC)C[C@@H]2C1 | 56.49% |
| CC(NCc1ccc(F)cc1)c1ccc2[nH]c(=O)[nH]c2c1 (stereo not drawn) | -32.84% |
| COCCN1CCC(Cc2cnc(-c3ccccc3C(=O)O)cn2)CC1 | 20.44% |
| CN1CCCCCC1C(=O)NCCCn1ncc2ccccc21 (stereo not drawn) | 54.78% |
| COc1ccc(C)cc1-n1cnnc1C1CC(=O)N(C)C1 (stereo not drawn) | 43.57% |
| Cc1ccc(CN2CCC3(CC2)CCN(Cc2ccoc2)CC3)cc1 | 14.93% |
| CN(Cc1ccc([S+](C)[O-])cc1)c1ccc(C(F)(F)F)cn1 (stereo not drawn) | 48.21% |
| O=C1C[C@H]2[C@@H](CCN2C(=O)c2cscn2)N1Cc1cccnc1 | -12.98% |

| Structure (SMILES) | INHIBITION |
| --- | --- |
| Cn1cc(N2CCC3(CCCN(Cc4ccoc4)C3)C2=O)cn1 (stereo not drawn) | 25.4% |
| CN(Cc1cccnc1)C[C@@H]1OC[C@H]2CN(Cc3ccco3)CC[C@H]21 | 10.53% |
| Cc1ccc(-c2nc(CN3CCC(C(=O)N(C)C)CC3)cs2)o1 | 27.91% |
| Cc1nc(N(C)C)nc2c1COCC21CCN(CC2CC2)C1 (stereo not drawn) | -54.51% |
| Cc1cc(C)n(CC2CN(CCOc3ccc(C#N)cc3)CCO2)n1 (stereo not drawn) | 13.24% |
| Clc1cccc(C(CNCc2ccccn2)N2CCOCC2)c1 (stereo not drawn) | 20.8% |
| CCc1csc(C2CCCN(C(=O)c3ccc(=O)n(CC)n3)C2)n1 (stereo not drawn) | 60.09% |
| Cc1occc1C(=O)N1CCOCC2(CCN(Cc3nccs3)C2)C1 (stereo not drawn) | 3.85% |
| COCC(=O)N1CCN(S(=O)(=O)c2cccs2)[C@H]2CS(=O)(=O)C[C@H]21 | 18.77% |
| Cc1noc(CNc2ccccc2N2CCCCC2)n1 | -11.41% |
| CC1(c2ncc(CN3CCN(c4ncccn4)CC3)cn2)CCCCO1 (stereo not drawn) | -30.88% |
| CO[C@H]1C(=O)N(C)C2(CCNCC2)[C@@H]1C(=O)Nc1ccccc1 | 36.1% |
| CCC(=O)Nc1ccc(F)c(S(=O)(=O)NC(C)(C)C)c1 | 57.75% |
| Cc1nc(O)c2nnn(C[C@H]3CCCN3C(=O)CCC3CCCC3)c2n1 | 6.57% |
| O=C(Nc1ccc2ncccc2c1)C1CC(=O)N(Cc2ccccn2)C1 (stereo not drawn) | -6.89% |
| CC(C)Cc1noc(CNc2cccc(-c3nnnn3C)c2)n1 | -45.29% |
| Cc1ncc(CNC(=O)c2oc3ccccc3c2CN(C)C)s1 | -21.47% |
| CC(C)(O)CN1CCN(C(=O)c2cccn2Cc2ccncc2)CC1 | -51.5% |
| CC(C)OCCSCc1nnc(-c2cccc(F)c2)o1 | 55.39% |
| O=C(c1ccc(-n2cnnc2)cc1Cl)N1CCCC(O)(CO)CC1 (stereo not drawn) | 58.57% |
| CCN1CCC2(COCc3c(C)nc(N(C)C)nc32)C1 (stereo not drawn) | 25.31% |
| COc1ncc(NCc2cccc(C#N)c2)cc1C(N)=O | -7.69% |
| COc1cc(CN2CCCCCC2c2cccs2)cc(OC)c1OC (stereo not drawn) | 11.24% |
| CC(C)n1cc(N2CC(C(=O)N3CCCC3)CC2=O)cn1 (stereo not drawn) | -69.99% |
| Cc1nc(CN2CCCN(CC(=O)N(C)CCC#N)CC2)no1 | -14.14% |

Source: ChEMBL document CHEMBL4513216, “Probing the Open Global Health Chemical Diversity Library for Multistage-Active Starting Points for Next-Generation Antimalarials” (ACS Infect Dis, 2020)
